The structures appear in SMILES notation. Results filed as inconclusive are left out. Entries that show only a call come without a potency. A number with no mark means an inactive call. Calls of active or inactive are those of the source. The call rests on the fitted dose curve; in most records, active means well fitted inhibition curve with a large enough effect; inconclusive means small, poorly fitted or top-dose-only effect; inactive means no such curve, though single readings can be large or run the other way.
Potency means the concentration at half of the fitted maximal effect.

This assay is described as follows: Primary qHTS for inhibitors of nuclear receptor binding SET domain protein 2 (NSD2) in an RCH-ACV wild type WT cells (2C) (AID 1645877). Further: nearly all actives have a fitted effect of over 70% in size. The following applies: RCH-ACV (leukaemia line) NSD2 WT (2C) viability, CellTiter-Glo, 72 h; series mostly up to 44.9 µM. (In general: In qHTS, concentration-response curves come from the screen itself.)
With `CC(=O)N[C@@H](CCC(=O)O)C(=O)O`, the Potency entry was “inactive”.
On to `O=C1C(=O)c2ccccc2C(O)=C1C1CCC(c2ccc(Cl)cc2)CC1` (stereo not drawn), for which the Potency entry was “inactive”.
The same measure, in the same setting: the same measure for `O=C(N/N=C/c1ccc([N+](=O)[O-])o1)c1ccc(O)cc1`: 8.41 µM (active); for `CCCN(CCC)S(=O)(=O)c1ccc(C(=O)O)cc1`: “inactive”.
Same read-out and setting: as for `NC(=S)N/N=C/c1cccnc1`, the entry is “inactive”.
Take `COc1cc(C(=O)N2CCCCCCC2)cc(OC)c1OC`: the Potency entry was “inactive”.
The same measure, in the same setting: as for `CCN(CC)CCNc1ccc(CO)c2sc3ccccc3c(=O)c12`, the figure is 1.33 µM (active).
Same read-out and setting: as for `Cc1cccc(C)c1NC(=O)CN1CCCC1`, the entry is “inactive”; as for `Cc1ccc(S(=O)(=O)NC(=O)NC2CCCC2)cc1`, “inactive”; as for `NC(N)=NN=C(/C=C/c1ccc([N+](=O)[O-])o1)/C=C/c1ccc([N+](=O)[O-])o1`, 0.531 µM (active).
In the case of `OCc1ccccn1`, the Potency result was “inactive”.
Take `CCN(CC)CCNC(=O)c1cc(Br)c(N)cc1OC`: the Potency entry was “inactive”.
Same read-out and setting: as for `Nc1ccc(S(=O)(=O)NCc2ccccc2)cc1`, the entry is “inactive”; as for `CN(C)C(=O)Nc1ccc(Cl)c(Cl)c1`, “inactive”.
The same measure, in the same setting: as for `COc1cc(C(=O)NCc2ccc(OCCN(C)C)cc2)cc(OC)c1OC`, the entry is “inactive”; as for `O=C(O)CCc1nc2ccccc2[nH]1`, “inactive”.
Regarding `COc1ccc(/C=N/NC(=O)c2ccncc2)cc1OC`, the Potency result was “inactive”.
The same measure, in the same setting: the same measure for `Oc1ccccc1C=NCc1ccccc1`: “inactive”.
Same read-out and setting: the same measure for `Cl/C(=C\n1cncn1)c1ccc(Cl)cc1Cl`: “inactive”; for `Cc1ccc2c(Br)cc(Br)c(O)c2n1`: 2.37 µM (active); for `CC(C)Cn1cnc2c1c(=O)n(C)c(=O)n2C`: “inactive”.
Same read-out and setting: as for `O=C1C(O)=C(O)C(=O)C(O)=C1O`, the entry is “inactive”; as for `CCC(C(=O)OCCOCCN(CC)CC)c1ccccc1` (stereo not drawn), “inactive”.
Consider `Nc1nc(N)c(-c2ccccc2)s1`, for which the Potency result is “inactive”.
Turning to `OC[C@H]1O[C@@H]2O[C@H]3[C@H](O)[C@@H](O)[C@@H](O[C@H]4[C@H](O)[C@@H](O)[C@@H](O[C@H]5[C@H](O)[C@@H](O)[C@@H](O[C@H]6[C@H](O)[C@@H](O)[C@@H](O[C@H]7[C@H](O)[C@@H](O)[C@@H](O[C@H]8[C@H](O)[C@@H](O)[C@@H](O[C@H]1[C@H](O)[C@H]2O)O[C@@H]8CO)O[C@@H]7CO)O[C@@H]6CO)O[C@@H]5CO)O[C@@H]4CO)O[C@@H]3CO`, the Potency result was “inactive”.
As for `Cc1cc2c(OCC(CNC(C)(C)C)OC(=O)c3ccccc3)cccc2[nH]1` (stereo not drawn), the Potency result was “inactive”.
On the same count and under the same terms, as for `CCOC(=O)C(C#N)=C(c1ccccc1)c1ccccc1`, the entry is “inactive”; as for `COc1ccc(C(Cl)=C(c2ccc(OC)cc2)c2ccc(OC)cc2)cc1`, “inactive”.
With `COc1ccc(C(=O)c2ccccc2O)c(O)c1`, the Potency entry was “inactive”.
Still for that read-out and setting: as for `O=[N+]([O-])c1cccc(S(=O)(=O)NCCNS(=O)(=O)c2cccc([N+](=O)[O-])c2)c1`, the entry is “inactive”; as for `CCCCCCCCCCCCCCC[C@H](O)[C@@H](N)CO`, 5.96 µM (active); as for `CC(=O)NO`, “inactive”.
Same read-out and setting: the same measure for `CC(=O)Nc1ncc([N+](=O)[O-])s1`: “inactive”; for `CC(C)NCC(O)c1ccc2ccccc2c1` (stereo not drawn): “inactive”.
`N=C(N)N1CCc2ccccc2C1`: the activity change, negative = cell killing is -10.2% [at 4.96 µM].
For `CC(C)CCCC(C)N` (stereo not drawn), the Potency result was “inactive”.
On the same count and under the same terms, as for `CN1CCN(c2cc3c(cc2F)c(=O)c(C(=O)O)cn3-c2ccc(F)cc2)CC1`, the figure is 7.5 µM (active).
On the same count and under the same terms, the same measure for `CCN(CC)CCOc1ccc2c(c1)C(=O)c1cc(OCCN(CC)CC)ccc1-2`: 9.44 µM (active).

The values above are taken from PubChem BioAssay (NCATS).
